# Experimental data from paper PMC5913336, “True equilibrium measurement of transcription factor-DNA binding affinities using automated polarization microscopy”.
# pKd: −log10 of the molar value.
# Target: D (Drosophila melanogaster, UniProt Q24533 127-229)
# Experiment: FP; 33 mM phosphate pH 7.0, 90 mM NaCl, 0.01% Tween 20, 0.1 mM DTT, 0.5% agarose; room temperature
# Conditions: tags: N-GST (pGEX-6P-1, kept); dsDNA, one strand shown
# Sequence of D (Q24533 127-229): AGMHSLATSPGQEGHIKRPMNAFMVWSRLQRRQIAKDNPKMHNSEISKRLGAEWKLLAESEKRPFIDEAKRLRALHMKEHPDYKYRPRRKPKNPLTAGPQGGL
Sequence,pKd,binding signal
GACCATTGTTCTTG,~8.64,
GACCATTTTTCTTG,,40.5 Kd / Kd of best base at the position
TACCATTGTTCTTG,,1.36 Kd / Kd of best base at the position
GACCCTTGTTCTTG,,32.5 Kd / Kd of best base at the position
GACTATTGTTCTTG,,2.24 Kd / Kd of best base at the position
GACCATTGTTCATG,,2.96 Kd / Kd of best base at the position
GAACATTGTTCTTG,,10.5 Kd / Kd of best base at the position
GACCATTGTTCTGG,,1.95 Kd / Kd of best base at the position
GACCTTTGTTCTTG,,2.8 Kd / Kd of best base at the position
GACCATGGTTCTTG,,39.1 Kd / Kd of best base at the position
GAGCATTGTTCTTG,,2.52 Kd / Kd of best base at the position
GACCATTGGTCTTG,,54.3 Kd / Kd of best base at the position
GACCATTGTTGTTG,,3.32 Kd / Kd of best base at the position
GACCATTGTTATTG,,3.41 Kd / Kd of best base at the position
GACCATAGTTCTTG,,40.3 Kd / Kd of best base at the position
GATCATTGTTCTTG,,2.05 Kd / Kd of best base at the position
GGCCATTGTTCTTG,,1.18 Kd / Kd of best base at the position
GACCATTGTTCGTG,,3.61 Kd / Kd of best base at the position
GACCATTGTTCCTG,,3.75 Kd / Kd of best base at the position

Sequence,pKd,binding signal
GACCGTTGTTCTTG,,26 Kd / Kd of best base at the position
GACAATTGTTCTTG,,10.4 Kd / Kd of best base at the position
GACCATTGCTCTTG,,46 Kd / Kd of best base at the position
GACCATTGTTCTTA,,1.16 Kd / Kd of best base at the position
GACCATTATTCTTG,,14.1 Kd / Kd of best base at the position
GACCATTGTACTTG,,8.66 Kd / Kd of best base at the position
GACCATCGTTCTTG,,34.5 Kd / Kd of best base at the position
GTCCATTGTTCTTG,,1.08 Kd / Kd of best base at the position
GACCAGTGTTCTTG,,33 Kd / Kd of best base at the position
GACCATTGTGCTTG,,11.9 Kd / Kd of best base at the position
GACCATTGTTCTTC,,1.12 Kd / Kd of best base at the position
GACCACTGTTCTTG,,40.3 Kd / Kd of best base at the position
AACCATTGTTCTTG,,1.37 Kd / Kd of best base at the position
GACCATTCTTCTTG,,17.3 Kd / Kd of best base at the position
GACCATTGTTCTTT,,1.16 Kd / Kd of best base at the position
GACCAATGTTCTTG,,44.4 Kd / Kd of best base at the position
GACCATTGTCCTTG,,8.08 Kd / Kd of best base at the position
GACCATTGTTCTCG,,1.79 Kd / Kd of best base at the position
